Source: PubChem BioAssay (NCATS)
Results filed as inconclusive are left out. Activity calls are given as the source filed them. Unless noted, calls come from the whole dose curve; as a rule, active = well fitted curve in the direction sought with a large enough effect; inconclusive = small, poorly fitted or top-dose-only effect, or another doubt; inactive = no such curve, though single readings can be large; an effect the other way counts as inactive or inconclusive.

Tests used:
[1] = Cytometric Cell-Based qHTS for Inhibitors of the mTORC1 Signaling Pathway in MEF (Tsc2-/-, p53-/-) Cells (AID 2660);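 note: Tsc2 and p53 null MEFs carrying empty vector with compound for 24 h; percent of cells above a phospho-rpS6 to PI ratio cutoff in each well; series mostly up to about 38 µM; plate controls were DMSO for no effect and rapamycin for full effect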
In short: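 Readout: Alexa-488 phospho-rpS6 (Ser235/236) intensity divided by PI intensity, thresholded against 7.5 nM rapamycin wells and reported as % positive cells. PI cell count served as the viability measure. Compound exposure was 24 hrs at 37 degree Celsius.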

[2] = High Content Imaging Cell-Based qHTS for Inhibitors of the mTORC1 Signaling Pathway in MEF (Tsc2-/-, p53-/-) Cells (AID 2666);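 note: percent of cells scored positive for phospho-rpS6 Ser235/236 immunostaining by imaging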
In short: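 Cells were plated, dosed with compound after 24 hrs, and incubated another 24 hrs at 37 degree Celsius. Fixed cells were immunostained for phospho-rpS6 Ser235/236 and counterstained, and the normalized signal was scored as % active cells against rapamycin and DMSO controls.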

[3] = molecular target: Ubiquitin carboxyl-terminal hydrolase 2 (Homo sapiens) (UniProt O75604); experiment: qHTS Validation Assay for Inhibitors of Ubiquitin-specific Protease USP2a Using CHOP2 as the Reporter (AID 463106);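 note: plate controls were DMSO for no effect and full inhibition by NEM for full effect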
In short: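 10nM USP2 core + cpd, 30min RT; add 25nM Ub-CHOP2/25nM substrate; 60min RT; FI 485/531nm. Buffer Tris pH 8.0, CaCl2, BME, CHAPS. Norm. to NEM = 100% inhibition; time-zero read flags fluorescent artifacts.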

[4] = molecular target: Tumor susceptibility gene 101 protein (Homo sapiens) (UniProt Q99816); experiment: qHTS Validation Assay for Iinhibitors of HIV-1 Budding by Blocking the Interaction of PTAP/TSG101 (AID 485342; calls by dose curve; note: 0% is about no effect)
Tumor susceptibility gene 101 protein (Homo sapiens), sequence (Q99816 whole entry, looked up, the tested form may be a part): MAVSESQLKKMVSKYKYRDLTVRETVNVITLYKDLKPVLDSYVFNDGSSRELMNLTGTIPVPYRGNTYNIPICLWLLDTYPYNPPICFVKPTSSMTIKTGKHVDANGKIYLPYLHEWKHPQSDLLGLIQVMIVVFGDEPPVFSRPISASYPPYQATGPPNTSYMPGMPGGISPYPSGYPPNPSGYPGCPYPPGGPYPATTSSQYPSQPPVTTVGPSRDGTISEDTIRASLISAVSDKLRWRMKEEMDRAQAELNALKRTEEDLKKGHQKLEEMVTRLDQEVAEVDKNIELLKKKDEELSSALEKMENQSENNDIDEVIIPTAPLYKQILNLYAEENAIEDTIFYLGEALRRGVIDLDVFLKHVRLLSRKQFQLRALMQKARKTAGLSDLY
In short: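 Tsg101 binding domain (10 uM final) in pH 7.5 HEPES/NaCl/Tween 20/EDTA/TCEP buffer was mixed with pin-transferred compounds, then FITC-labeled PTAP peptide (50 nM final) was added; after 20 min at r.t., fluorescence polarization was read.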

[5] = molecular target: Beta-2 adrenergic receptor (Homo sapiens) (UniProt P07550); experiment: qHTS validation assay of beta-arrestin-biased ligands of beta2-adrenergic receptor (AID 485366); note: 0% is about no effect
Beta-2 adrenergic receptor (Homo sapiens), sequence (P07550 whole entry, looked up): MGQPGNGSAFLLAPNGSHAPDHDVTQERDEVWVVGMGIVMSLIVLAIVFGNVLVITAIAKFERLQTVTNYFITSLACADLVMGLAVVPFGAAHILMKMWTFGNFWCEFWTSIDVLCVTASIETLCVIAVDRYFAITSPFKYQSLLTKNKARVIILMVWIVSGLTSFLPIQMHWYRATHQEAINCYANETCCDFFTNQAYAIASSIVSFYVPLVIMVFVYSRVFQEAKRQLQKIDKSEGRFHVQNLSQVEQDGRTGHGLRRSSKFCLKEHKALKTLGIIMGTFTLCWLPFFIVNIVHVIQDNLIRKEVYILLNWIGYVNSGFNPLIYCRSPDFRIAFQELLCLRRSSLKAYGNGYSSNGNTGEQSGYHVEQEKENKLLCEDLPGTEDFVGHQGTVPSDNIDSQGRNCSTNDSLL
In short: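 Tango cells (recombinant beta2-AR with recombinant beta-arrestin; recruitment releases tTA driving luciferase) were treated with compounds titrated up to 46 microM for 18 hr at 37 degrees C. Luminescence gave %Activity, and concentration-response curves were curve-classified.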

[6] = molecular target: Thioredoxin reductase 1, cytoplasmic (Rattus norvegicus) (UniProt O89049); experiment: qHTS Assay for Substrates of Mammalian Selenoprotein Thioredoxin Reductase 1 (TrxR1) (AID 488772);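 note: NADPH fluorescence in the first read after selenite addition and not the 8 min delta; series mostly up to about 57 µM; 0% is about no effect; a drop in NADPH fluorescence below the no-compound background marks a TrxR1 substrate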
In short: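 Quantitative HTS in Tris-HCl buffer at pH 7.5 with EDTA and Tween-20, using rat TrxR1, 400 uM NADPH and 400 uM selenite (final). A fall in initial NADPH fluorescence relative to background marked substrate behaviour.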

[7] = molecular target: Thioredoxin reductase 1, cytoplasmic (Rattus norvegicus) (UniProt O89049); experiment: qHTS Assay for Inhibitors of Mammalian Selenoprotein Thioredoxin Reductase 1 (TrxR1) (AID 488773); conditions: Potency: inhibition;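 note: drop in NADPH fluorescence over an 8 min run after selenite addition; series mostly up to about 57 µM; % is set by controls: 0 for no effect and ±100 for the full control effect; nearly all actives have a fitted effect of over 40% in size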
In short: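 Steps: enzyme (90 nM) plus NADPH (400 uM final), 5 min at ~22 deg C; compound added, 15 min; selenite (400 uM final) added; fluorescence followed for 8 min. Concentration-response curves derived from the normalized delta values.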

[8] = molecular target: Flap endonuclease 1 (Homo sapiens) (UniProt P39748); experiment: qHTS Validation Assay for the Inhibitors of Human Flap endonuclease 1 (FEN1) (AID 488816); note: % is set by controls: 0 for no effect and ±100 for the full control effect
Flap endonuclease 1 (Homo sapiens), sequence (P39748 whole entry, looked up): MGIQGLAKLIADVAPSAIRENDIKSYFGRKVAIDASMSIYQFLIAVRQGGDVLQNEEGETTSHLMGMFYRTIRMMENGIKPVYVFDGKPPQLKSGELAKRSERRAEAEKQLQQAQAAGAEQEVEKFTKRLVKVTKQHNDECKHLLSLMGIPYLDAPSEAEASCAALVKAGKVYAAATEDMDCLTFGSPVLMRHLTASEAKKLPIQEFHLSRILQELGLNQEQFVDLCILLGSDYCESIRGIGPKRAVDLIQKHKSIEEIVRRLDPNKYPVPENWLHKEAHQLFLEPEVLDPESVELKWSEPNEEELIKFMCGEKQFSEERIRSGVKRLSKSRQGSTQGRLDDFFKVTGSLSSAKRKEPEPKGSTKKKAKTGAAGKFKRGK
In short: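 Readings taken at 0 and 15 min after starting the reaction with 50 nM (final) substrate supplied the signal. Compounds had first sat with 10 nM FEN1 reagent for 15 min at room temperature. Values come from Hill-equation concentration-response fits.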

[9] = molecular target: Methanococcus maripaludis chaperonin (MmCpn) (UniProt Q6LX38); experiment: High-Throughput Screening for Modulators of Cytosolic Chaperonin Activity: MmCpn Primary Screen (AID 488978);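 note: 50 nM MmCpn enzyme hydrolysing 30 µM ATP at 37 °C; 0% is about no effect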
In short: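 MmCpn (50 nM final) was preincubated with compound 5 min at RT, then 30 uM ATP (final) was added and the reaction ran 10 min at 37C. ADP produced was detected by Transcreener HTRF (ex 320 nm; em 590/665 nm).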

[10] = molecular target: Thyrotropin receptor (Homo sapiens) (UniProt P16473); experiment: qHTS Assay for Antagonists of the Thyroid Stimulating Hormone Receptor (AID 488980); note: series mostly up to about 58 µM; 0% is about no effect
Thyrotropin receptor (Homo sapiens), sequence (P16473 whole entry, looked up): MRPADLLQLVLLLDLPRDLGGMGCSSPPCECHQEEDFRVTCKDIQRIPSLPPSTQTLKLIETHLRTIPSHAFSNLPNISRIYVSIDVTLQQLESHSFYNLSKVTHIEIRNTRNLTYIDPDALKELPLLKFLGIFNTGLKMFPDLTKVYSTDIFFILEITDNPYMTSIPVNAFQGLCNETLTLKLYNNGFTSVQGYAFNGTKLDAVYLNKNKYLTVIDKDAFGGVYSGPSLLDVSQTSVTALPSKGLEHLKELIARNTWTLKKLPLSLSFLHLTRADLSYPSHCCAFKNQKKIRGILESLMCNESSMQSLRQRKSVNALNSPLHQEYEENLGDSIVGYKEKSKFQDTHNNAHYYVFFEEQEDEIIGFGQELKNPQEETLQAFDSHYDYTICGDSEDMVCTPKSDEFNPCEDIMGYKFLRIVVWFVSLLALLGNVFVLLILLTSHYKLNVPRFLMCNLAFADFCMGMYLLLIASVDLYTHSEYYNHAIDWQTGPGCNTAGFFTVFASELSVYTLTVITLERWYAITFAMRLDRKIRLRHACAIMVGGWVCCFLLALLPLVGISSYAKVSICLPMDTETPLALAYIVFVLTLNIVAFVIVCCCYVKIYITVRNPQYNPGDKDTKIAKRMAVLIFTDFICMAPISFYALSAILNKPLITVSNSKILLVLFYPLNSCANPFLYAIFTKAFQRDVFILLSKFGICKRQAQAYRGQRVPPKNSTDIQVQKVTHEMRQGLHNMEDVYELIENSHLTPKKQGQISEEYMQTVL
In short: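 HEK293 cells transfected with human TSHR, suspended in HEPES-buffered HBSS with 70 uM RO 20-1724, were treated with compounds plus TSH at EC80 (4 nM final). cAMP was measured by competitive HTRF (cryptate anti-cAMP antibody, cAMP-d2 acceptor).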

[11] = molecular target: D(1A) dopamine receptor (Homo sapiens) (UniProt P21728); experiment: HTS Assay for Allosteric Agonists of the Human D1 Dopamine Receptor: Primary Screen for Agonists (AID 488981); note: 0% is about no effect
In short: (§1)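 Calcium flux in an inducible, force-coupled HEK293 Trex D1 line (overnight at 30 C): agonist mode is the 180 s kinetic read after compound; potentiator mode is the following 180 s read after dopamine at EC20.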

[12] = molecular target: D(1A) dopamine receptor (Homo sapiens) (UniProt P21728); experiment: HTS Assay for Allosteric Agonists of the Human D1 Dopamine Receptor: Primary Screen for Potentiators (AID 488982); note: 0% is about no effect
In short: as §1

[13] = molecular target: Thyrotropin-releasing hormone receptor (Homo sapiens) (UniProt P34981); experiment: qHTS for Small Molecule Agonists and Allosteric Enhancers of Human TRH Receptor: Validation Screen for Agonists (AID 493127;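 active = calcium activation more than 3 SD above the typical response in the agonist read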;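 note: intracellular calcium rise by fluo-8 fluorescence before TRH EC20 addition; 0% is about no effect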); conditions: TRH receptor agonist cell assay; at 2 µM; active compounds read high
Thyrotropin-releasing hormone receptor (Homo sapiens), sequence (P34981 whole entry, looked up): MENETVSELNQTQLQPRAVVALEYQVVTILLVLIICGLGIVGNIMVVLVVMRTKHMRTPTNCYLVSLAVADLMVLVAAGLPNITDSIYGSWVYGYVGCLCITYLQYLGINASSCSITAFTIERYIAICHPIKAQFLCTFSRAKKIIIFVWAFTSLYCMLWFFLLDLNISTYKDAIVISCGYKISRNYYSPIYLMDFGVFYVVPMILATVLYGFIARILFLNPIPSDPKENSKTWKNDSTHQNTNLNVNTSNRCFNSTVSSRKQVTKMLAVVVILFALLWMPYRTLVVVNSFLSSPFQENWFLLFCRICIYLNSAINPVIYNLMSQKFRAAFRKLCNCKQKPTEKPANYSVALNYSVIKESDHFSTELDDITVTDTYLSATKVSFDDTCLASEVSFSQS
In short: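 Cells 2000/well, 10% FCS, 18 h 33.5C/5% CO2 → fluo-8 Ca dye, RT 30 min–1.5 h → FDSS baseline 10 × 1 s → compound added → 230 cycles (1 s/cycle) agonist mode. TRH controls.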

[14] = molecular target: ATP-dependent 6-phosphofructokinase (Trypanosoma brucei brucei) (UniProt O15648); experiment: qHTS Assay to Find Inhibitors of T. brucei phosphofructokinase: hit validation (AID 492961);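 note: luminescence reports ADP formed as PFK phosphorylates fructose-6-phosphate with ATP; series mostly up to about 51 µM; % is set by controls: 0 for no effect and ±100 for the full control effect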
ATP-dependent 6-phosphofructokinase (Trypanosoma brucei brucei), sequence (O15648 whole entry, looked up): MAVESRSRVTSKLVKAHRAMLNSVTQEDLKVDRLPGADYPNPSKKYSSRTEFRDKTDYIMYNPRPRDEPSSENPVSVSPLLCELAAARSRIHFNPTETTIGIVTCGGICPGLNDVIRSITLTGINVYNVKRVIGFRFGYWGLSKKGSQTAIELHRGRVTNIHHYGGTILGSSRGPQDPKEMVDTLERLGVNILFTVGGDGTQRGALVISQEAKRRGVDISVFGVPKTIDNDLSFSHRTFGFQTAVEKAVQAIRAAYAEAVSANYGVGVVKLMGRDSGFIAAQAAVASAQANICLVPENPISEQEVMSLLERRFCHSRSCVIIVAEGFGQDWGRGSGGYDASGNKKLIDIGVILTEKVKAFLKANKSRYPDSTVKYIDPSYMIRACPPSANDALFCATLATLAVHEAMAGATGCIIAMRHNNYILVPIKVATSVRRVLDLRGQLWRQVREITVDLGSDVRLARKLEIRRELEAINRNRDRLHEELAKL
In short: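 Measures ADP output of PFK (1.25 nM) at 0.1 mM ATP, 0.5 mM F6P, pH 8.0 TEA buffer with 5 mM MgCl2. No-enzyme wells define full inhibition; uninhibited enzyme wells define zero.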

[15] = Validation screen for small molecules that induce DNA re-replication in MCF 10A normal breast cells (AID 463097); note: nearly all actives have a fitted effect of over 60% in size; note: potency is the fitted concentration of half-maximal effect
In short: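 Readout: Hoechst nuclear fluorescence intensity, 405 ex / 500-530 em, by scanning plate imager; re-replication scored as increase in nuclei with elevated DNA content. Cells exposed to compound 48 hr, 37 C, 5% CO2 beforehand.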

[16] = qHTS Validation Assay to Find Inhibitors of Chronic Active B-Cell Receptor Signaling (AID 485345; active = well fitted curve in the direction sought with a large enough effect in the main read-out, with a control signal flat, not every such curve was filed as active;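 note: 0% = untreated basal cells and 100% = 10 µM MG-132 proteasome inhibitor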)
In short: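 Read-out: ratio of filter-corrected green (IkappaBalpha fusion) to red (native) luciferase signal in doxycycline-induced TMD8 cells after 4 h at 37C. Titration spanned 46 uM–3 nM; Data were normalised to basal cells and 10 uM MG-132 wells.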

[17] = Quantitative high throughput screen for delayed death inhibitors of the malarial parasite plastid, 96 hour incubation (AID 488745); note: nearly all actives have a fitted effect of over 70% in size; note: potency is the fitted concentration of half-maximal effect
In short: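 Infected erythrocytes were added to compound in Albumax-supplemented RPMI 1640 at 0.1% parasitemia and 2% hematocrit (final), incubated 96 h at 37 C under 5% CO2, then luciferase reagent was added and luminescence measured.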

[18] = Quantitative high throughput screen for delayed death inhibitors of the malarial parasite plastid, 48 hour incubation (AID 488752); note: % is set by controls: 0 for no effect and ±100 for the full control effect; nearly all actives have a fitted effect of over 65% in size
In short: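 Readout is firefly luciferase luminescence from a reporter integrated into the parasite genome, with lower signal taken as inhibited growth. Infected red cells (0.1% parasitemia, 2% hematocrit final) are cultured with compound for one 48 h cycle at 37 C.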

[19] = Validation screen for small molecules that induce genotoxicity in human embryonic kidney (HEK293T) cells expressing luciferase-tagged ELG1 (AID 493106); note: potency is the fitted concentration of half-maximal effect
In short: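 Luminescence from an ELG1-luciferase fusion serves as the read-out, rising when genetic stress elevates ELG1 protein. HEK293T reporter cells (2,000 per well) received 23 nL compound, incubated 16 hr at 37 °C, then ONE-Glo for 30 min at room temperature.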

[20] = molecular target: ATPase family AAA domain-containing protein 5 (Homo sapiens) (UniProt Q96QE3); experiment: Validation screen for small molecules that inhibit ELG1-dependent DNA repair in human embryonic kidney (HEK293T) cells expressing luciferase-tagged ELG1 (AID 493107);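 note: cells co-treated with the DNA-damaging agent 5-fluorouridine alongside compound; series mostly up to about 46 µM; % is set by controls: 0 for no effect and ±100 for the full control effect; inhibitors lower the ELG1-luciferase luminescence signal; nearly all actives have a fitted effect of over 70% in size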
ATPase family AAA domain-containing protein 5 (Homo sapiens), sequence (Q96QE3 whole entry, looked up, the tested form may be a part): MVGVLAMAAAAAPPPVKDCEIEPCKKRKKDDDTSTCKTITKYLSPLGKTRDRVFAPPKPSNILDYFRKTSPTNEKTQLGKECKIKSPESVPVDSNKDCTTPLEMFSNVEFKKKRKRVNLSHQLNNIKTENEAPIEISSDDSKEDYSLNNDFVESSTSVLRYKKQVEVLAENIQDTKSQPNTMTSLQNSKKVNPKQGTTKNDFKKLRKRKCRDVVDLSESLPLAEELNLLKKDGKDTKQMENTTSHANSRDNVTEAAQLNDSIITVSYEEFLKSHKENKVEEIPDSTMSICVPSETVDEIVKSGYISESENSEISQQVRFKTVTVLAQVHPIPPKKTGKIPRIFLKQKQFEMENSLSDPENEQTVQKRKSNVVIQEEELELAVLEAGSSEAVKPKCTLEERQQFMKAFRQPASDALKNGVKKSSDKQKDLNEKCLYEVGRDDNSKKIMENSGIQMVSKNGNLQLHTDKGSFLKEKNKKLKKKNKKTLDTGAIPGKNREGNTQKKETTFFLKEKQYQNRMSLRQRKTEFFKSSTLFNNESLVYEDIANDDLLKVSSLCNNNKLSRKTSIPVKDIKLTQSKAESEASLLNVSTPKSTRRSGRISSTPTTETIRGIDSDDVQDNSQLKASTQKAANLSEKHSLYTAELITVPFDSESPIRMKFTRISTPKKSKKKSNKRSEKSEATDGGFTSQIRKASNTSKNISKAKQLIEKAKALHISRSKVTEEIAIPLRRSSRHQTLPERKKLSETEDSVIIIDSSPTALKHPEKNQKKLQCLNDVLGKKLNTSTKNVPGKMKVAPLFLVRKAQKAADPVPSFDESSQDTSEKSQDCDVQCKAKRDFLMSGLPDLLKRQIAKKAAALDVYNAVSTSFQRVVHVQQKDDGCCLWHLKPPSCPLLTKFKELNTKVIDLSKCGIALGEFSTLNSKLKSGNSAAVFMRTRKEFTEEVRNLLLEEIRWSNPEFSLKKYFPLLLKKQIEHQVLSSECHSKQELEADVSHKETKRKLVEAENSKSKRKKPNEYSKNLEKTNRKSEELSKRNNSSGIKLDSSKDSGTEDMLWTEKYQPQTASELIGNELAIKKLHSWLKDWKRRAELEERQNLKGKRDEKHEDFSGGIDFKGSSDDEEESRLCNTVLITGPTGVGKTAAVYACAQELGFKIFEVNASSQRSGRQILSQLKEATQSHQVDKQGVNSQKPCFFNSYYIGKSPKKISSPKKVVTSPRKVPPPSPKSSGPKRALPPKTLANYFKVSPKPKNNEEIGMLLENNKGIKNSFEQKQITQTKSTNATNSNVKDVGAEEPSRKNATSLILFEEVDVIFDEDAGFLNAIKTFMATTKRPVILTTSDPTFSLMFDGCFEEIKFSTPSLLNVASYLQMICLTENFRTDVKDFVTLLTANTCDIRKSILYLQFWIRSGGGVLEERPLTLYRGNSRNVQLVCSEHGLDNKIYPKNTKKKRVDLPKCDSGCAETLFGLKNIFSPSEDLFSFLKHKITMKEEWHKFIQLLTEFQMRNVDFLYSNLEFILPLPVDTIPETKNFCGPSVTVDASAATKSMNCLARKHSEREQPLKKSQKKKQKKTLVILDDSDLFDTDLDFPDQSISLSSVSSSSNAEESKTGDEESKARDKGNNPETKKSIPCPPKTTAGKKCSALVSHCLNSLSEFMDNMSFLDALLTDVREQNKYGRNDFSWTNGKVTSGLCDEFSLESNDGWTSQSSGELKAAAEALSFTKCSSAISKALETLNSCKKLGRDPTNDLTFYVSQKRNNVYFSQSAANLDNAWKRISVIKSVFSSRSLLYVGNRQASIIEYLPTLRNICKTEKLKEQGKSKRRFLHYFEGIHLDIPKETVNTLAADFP
In short: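 Luminescence from ONE-Glo, developed 30 min at room temperature, served as read-out of ELG1-luciferase levels. Beforehand, reporter HEK293T cells received 5-fluorouridine plus test compound for 16 hr at 37 °C.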

O=c1cc(-c2ccc(O)cc2)oc2cc(O)cc(O)c12
inactive: outcome [1] | Potency [2] | outcome [3] | outcome [4] | outcome [5] | Potency [6] | Potency [7] | outcome [8] | outcome [9] | outcome [10] | outcome [11] | outcome [12] | activation [13] 0.5%

Cc1cnc(C(=O)O)c[n+]1[O-]
inactive: outcome [14]

C[C@@H](O)[C@H]1C(=O)N2C(C(=O)O)=C(S[C@@H]3CN[C@H](C(=O)N(C)C)C3)[C@H](C)[C@H]12
inactive: outcome [14]

CCN(CC)CCNC(=O)c1ccc(N)cc1
inactive: outcome [1] | Potency [2] | Potency [15] | outcome [4] | outcome [16] | outcome [5] | Potency [17] | outcome [18] | Potency [6] | Potency [7] | outcome [9] | outcome [10] | outcome [11] | outcome [12] | Potency [19] | outcome [20]

O=C(O)c1c(Cl)c(Cl)c(Cl)c(Cl)c1-c1c2cc(I)c(=O)c(I)c-2oc2c(I)c(O)c(I)cc12
inactive: outcome [14]

CC1(C)O[C@H]2C[C@@H]3[C@H]4CCC5=CC(=O)C=C[C@]5(C)[C@@]4(F)[C@@H](O)C[C@]3(C)[C@]2(C(=O)CO)O1
inactive: outcome [14]

O=C1Nc2ccc(Cl)cc2C(C#CC2CC2)(C(F)(F)F)O1 (configuration not stated)
inactive: outcome [14]

C[N+](C)(C)CC(=O)O
inactive: outcome [1] | Potency [2] | outcome [3] | outcome [4] | outcome [16] | outcome [5] | Potency [6] | Potency [7] | outcome [9] | outcome [11] | outcome [12] | outcome [20]

O=c1[nH]cnc2c1ncn2[C@H]1CC[C@@H](CO)O1
inactive: outcome [14]

CCCCCN(C)CCC(O)(P(=O)(O)O)P(=O)(O)O
inactive: outcome [1] | Potency [2] | outcome [3] | outcome [4] | outcome [16] | outcome [5] | Potency [6] | Potency [7] | outcome [8] | outcome [9] | outcome [11] | outcome [12] | outcome [14] | Potency [19] | outcome [20]

CCOC(=O)O[C@]1(C(=O)OCCl)CC[C@@H]2[C@H]3CCC4=CC(=O)C=C[C@]4(C)[C@@H]3[C@@H](O)C[C@@]21C
inactive: outcome [14]

COc1cccc(-c2cc(=O)c3ccccc3o2)c1N
inactive: outcome [1] | Potency [2] | outcome [3] | outcome [4] | outcome [16] | outcome [5] | Potency [6] | Potency [7] | outcome [8] | outcome [9] | outcome [10] | outcome [11] | outcome [12] | activation [13] -3.44%
active: Potency [19] 2.91 µM

CC/C(=C(\c1ccccc1)c1ccc(OCCN(C)C)cc1)c1ccccc1
inactive: outcome [3] | outcome [4] | Potency [6] | Potency [7] | outcome [8] | outcome [9] | outcome [10] | outcome [14] | Potency [19] | outcome [20] | activation [13] -2.75%
active: Potency [15] 17.8 µM | Potency [17] 13.1 µM

COc1cc2ncnc(Nc3ccc(F)c(Cl)c3)c2cc1OCCCN1CCOCC1
inactive: outcome [14]
